“And” between values parts separate entries of the source, which are not always exact repeats. Equal entries are not always repeated. Inconclusive results are not listed. More than one record can exist for a structure, and the calls need not agree. The source made the active and inactive calls. Calls follow the shape of the dose curve; as a rule, active = well fitted curve in the direction sought with a large enough effect in the repeat runs; inconclusive = weak or mixed curves; inactive = no such curve, though single readings can be large; an effect the other way counts as inactive or inconclusive.
Key:
[1] = Human pregnane X receptor (PXR) small molecule agonists, qHTS cell viability counter screen (AID 1346977); also: nearly all actives have a fitted effect of over 50% in size
Outline: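 Measures live-cell protease fluorescence (CellTiter-Fluor) in PXR-Luc HepG2 cells treated 24hr with compounds at 37C. Cells had 5hr to attach before pin transfer of DMSO solutions.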

[2] = Caspase-3/7 induction in CHO-K1 cells by small molecules, qHTS cell viability counter screen (AID 1346979); also: nearly all actives have a fitted effect of over 35% in size
Outline: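 In the same wells as the caspase read, viability of compound-treated wild-type CHO-K1 cells was assessed using CellTiter-Fluor, added after 16hr at 37C and measured by fluorescence following 1hr further incubation.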

[3] = Caspase-3/7 induction in CHO-K1 cells by small molecules, qHTS assay (AID 1346980); also: nearly all actives have a fitted effect of over 15% in size
Outline: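 Wild-type CHO-K1 cells exposed to compounds for 17hr at 37 C, 5% CO2. Caspase-3/7 activity then measured by Caspase-Glo 3/7 luminescence after 30min at room temperature.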

[4] = Caspase-3/7 induction in HepG2 cells by small molecules, qHTS cell viability counter screen (AID 1346981); also: series mostly up to about 92 µM; nearly all actives have a fitted effect of over 30% in size
Outline: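 Wild-type HepG2 cells (2,000/well) were allowed to settle for 5 hr at 37 C, 5% CO2, then dosed with compounds in DMSO by pin transfer. After 16 hr at 37 C, CellTiter-Fluor was added and fluorescence read 1 hr later.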

[5] = biological target: Cytochrome P450 2D6 (Homo sapiens) (UniProt P10635); assay: Cytochrome P450 Family 2 Subfamily D Member 6 (CYP2D6) small molecule antagonists: luciferase reporter qHTS assay (AID 1671196); also: nearly all actives have a fitted effect of over 50% in size; also: potency is read from the fitted curve at half-maximal effect
Outline: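 CYP2D6 enzyme–substrate mix was held with compound for 10 min at room temperature, then NADPH regeneration solution was added and the reaction ran 1 h at room temperature. Luciferin product was detected by luminescence after 20 min with detection reagent.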

[6] = biological target: Cytochrome P450 2C19 (Homo sapiens) (UniProt P33261); assay: Cytochrome P450 Family 2 Subfamily C Member 19 (CYP2C19) small molecule antagonists: luciferase reporter qHTS assay (AID 1671197); also: nearly all actives have a fitted effect of over 65% in size; also: potency is read from the fitted curve at half-maximal effect
Outline: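 P450-Glo CYP2C19 system: enzyme-substrate mix with compound 10 min at room temperature, then NADPH regeneration solution, 1 h at 37C. Proluciferin-to-luciferin conversion detected by luminescence after 20 min with detection reagent; ketoconazole as positive control.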

[7] = biological target: Cytochrome P450 1A2 (Homo sapiens) (UniProt P05177); assay: Cytochrome P450 Family 1 Subfamily A Member 2 (CYP1A2) small molecule antagonists: luciferase reporter qHTS assay (AID 1671199); also: nearly all actives have a fitted effect of over 50% in size; also: potency is read from the fitted curve at half-maximal effect
Outline: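 Human CYP1A2 activity measured with a P450-Glo proluciferin substrate; compounds in DMSO preincubated 10 min at room temperature with enzyme-substrate mix, then NADPH regeneration system added for 1 h. Luciferin detection reagent, 20 min, luminescence read.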

[8] = biological target: Voltage-gated inwardly rectifying potassium channel KCNH2 (Homo sapiens) (UniProt Q12809); assay: Human Ether-a-go-go-Related Gene (hERG) channel small molecule antagonists: fluorescence cell-based qHTS assay (AID 1671200);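 also: hERG-expressing U2OS cells given a thallium stimulus after FluxOR II dye loading; series mostly up to about 77 µM; nearly all actives have a fitted effect of over 50% in size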
Outline: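 Quantitative HTS in hERG-U2OS cells: thallium entry through the channel reports activity, read as continuous 480/540 nm fluorescence over 2 min after stimulus addition.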

[9] = biological target: Cytochrome P450 3A4 (Homo sapiens) (UniProt P08684); assay: Cytochrome P450 Family 3 Subfamily A Member 4 (CYP3A4) small molecule antagonists: luciferase reporter qHTS assay (AID 1671201); also: nearly all actives have a fitted effect of over 50% in size; also: potency is read from the fitted curve at half-maximal effect
Outline: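 Inhibition of CYP3A4 is measured as loss of light: the enzyme converts a proluciferin substrate to luciferin, detected luminescently. Reaction ran 1 h at room temperature with NADPH regeneration after a 10 min compound preincubation.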

[10] = biological target: Nuclear receptor subfamily 1 group I member 2 (Homo sapiens) (UniProt O75469); assay: Human pregnane X receptor (PXR) small molecule agonists, qHTS assay (AID 1346982); also: nearly all actives have a fitted effect of over 35% in size; also: potency is read from the fitted curve at half-maximal effect
Outline: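 PXR-Luc HepG2 cells (CYP3A4 promoter-driven luciferase) were seeded in medium with 5% charcoal-stripped FBS, left 5 hr at 37 C, then exposed to compounds in DMSO for 24 hr. Luminescence was read after ONE-Glo addition.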

[11] = biological target: Cytochrome P450 2C9 (Homo sapiens) (UniProt P11712); assay: Cytochrome P450 Family 2 Subfamily C Member 9 (CYP2C9) small molecule antagonists: luciferase reporter qHTS assay (AID 1671198); also: nearly all actives have a fitted effect of over 50% in size; also: potency is read from the fitted curve at half-maximal effect
Outline: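 P450-Glo proluciferin substrate with CYP2C9 enzyme; 10 min RT preincubation, then NADPH regeneration 1 h at 37C; luciferin detection reagent 20 min RT, luminescence in relative luminescence units.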

[12] = biological target: Nuclear receptor subfamily 1 group I member 2 (Rattus norvegicus) (UniProt Q9R1A7); assay: Rat pregnane X receptor (rPXR) activation by small molecules, qHTS assay (AID 1346983); conditions: rPXR luciferase reporter cells, One-Glo luminescence, 24 h; stronger effect = higher value; also: nearly all actives have a fitted effect of over 20% in size
Outline: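 Cell-based rPXR activation assay: rPXR cells, 2,000 per well, rested 5hr at 37 C, then exposed to compounds in DMSO for 24 hr at 37 C. Luciferase activity read by One-Glo luminescence after 30 min at room temperature.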

[13] = biological target: Nuclear receptor subfamily 1 group I member 2 (Homo sapiens) (UniProt O75469); assay: CYP3A4 induction through human pregnane X receptor (PXR) by small molecules, qHTS assay (AID 1346984); also: nearly all actives have a fitted effect of over 40% in size
Outline: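 DPX-2 cells (HepG2 co-transfected with PXR and CYP3A4 promoter-luciferase) treated with compounds 24 h at 37C; luciferin-IPA CYP3A4 substrate 3uM final added for 3 h, then One-Glo; luminescence read. qHTS format.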

[14] = biological target: Nuclear receptor subfamily 1 group I member 2 (Homo sapiens) (UniProt O75469); assay: Human pregnane X receptor (PXR) activation by small molecules, qHTS assay (AID 1346985); also: nearly all actives have a fitted effect of over 40% in size
Outline: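 DPX-2 cells (HepG2 co-transfected with a PXR response element and a CYP3A4-promoter luciferase construct) were seeded at 2,000 per well, rested 5 hr at 37C, then exposed to DMSO-dissolved compounds for 24 hr. Activation was read as luciferase luminescence.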
% is scaled to controls: 0 for no effect and ±100 for the full control effect.

Sequence of Nuclear receptor subfamily 1 group I member 2 (Homo sapiens) (O75469 whole entry, looked up): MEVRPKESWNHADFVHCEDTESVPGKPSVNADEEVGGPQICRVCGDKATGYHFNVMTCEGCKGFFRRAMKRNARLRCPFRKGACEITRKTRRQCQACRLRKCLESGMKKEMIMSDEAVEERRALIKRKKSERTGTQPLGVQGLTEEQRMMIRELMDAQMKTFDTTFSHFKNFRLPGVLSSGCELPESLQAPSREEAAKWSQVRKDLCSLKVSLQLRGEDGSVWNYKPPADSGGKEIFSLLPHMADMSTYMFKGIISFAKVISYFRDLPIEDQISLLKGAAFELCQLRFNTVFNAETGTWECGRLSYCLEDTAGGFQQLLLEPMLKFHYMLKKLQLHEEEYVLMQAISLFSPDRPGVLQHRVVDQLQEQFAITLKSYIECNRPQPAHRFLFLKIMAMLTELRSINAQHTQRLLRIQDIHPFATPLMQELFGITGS
Sequence of Cytochrome P450 2C19 (Homo sapiens) (P33261 whole entry, looked up): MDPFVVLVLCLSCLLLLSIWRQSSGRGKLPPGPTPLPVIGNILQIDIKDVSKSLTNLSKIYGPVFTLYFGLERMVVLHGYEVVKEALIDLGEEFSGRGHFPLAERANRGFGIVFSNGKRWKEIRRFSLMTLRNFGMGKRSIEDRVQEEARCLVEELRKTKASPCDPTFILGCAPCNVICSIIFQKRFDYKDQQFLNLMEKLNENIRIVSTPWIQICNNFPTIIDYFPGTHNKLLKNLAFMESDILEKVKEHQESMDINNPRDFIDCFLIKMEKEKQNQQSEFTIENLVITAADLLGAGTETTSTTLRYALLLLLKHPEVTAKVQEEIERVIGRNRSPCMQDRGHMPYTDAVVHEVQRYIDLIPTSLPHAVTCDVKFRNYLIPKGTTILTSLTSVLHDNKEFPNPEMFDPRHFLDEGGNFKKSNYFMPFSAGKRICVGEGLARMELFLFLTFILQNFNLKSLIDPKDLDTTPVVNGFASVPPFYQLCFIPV
Sequence of Cytochrome P450 3A4 (Homo sapiens) (P08684 whole entry, looked up): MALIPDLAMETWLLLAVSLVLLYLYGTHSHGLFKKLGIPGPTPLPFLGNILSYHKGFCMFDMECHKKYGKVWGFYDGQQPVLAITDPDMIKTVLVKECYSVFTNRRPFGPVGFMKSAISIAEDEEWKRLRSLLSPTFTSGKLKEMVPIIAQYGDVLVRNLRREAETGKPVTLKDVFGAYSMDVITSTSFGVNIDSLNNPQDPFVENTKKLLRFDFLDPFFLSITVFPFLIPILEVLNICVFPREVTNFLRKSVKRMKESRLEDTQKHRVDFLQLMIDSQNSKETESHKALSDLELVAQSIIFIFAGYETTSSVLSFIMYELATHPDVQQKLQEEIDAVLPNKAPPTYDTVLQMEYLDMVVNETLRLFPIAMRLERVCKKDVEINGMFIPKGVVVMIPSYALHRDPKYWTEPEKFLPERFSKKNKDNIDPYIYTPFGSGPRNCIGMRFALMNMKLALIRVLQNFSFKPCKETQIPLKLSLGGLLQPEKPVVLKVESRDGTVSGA
Sequence of Voltage-gated inwardly rectifying potassium channel KCNH2 (Homo sapiens) (Q12809 whole entry, looked up): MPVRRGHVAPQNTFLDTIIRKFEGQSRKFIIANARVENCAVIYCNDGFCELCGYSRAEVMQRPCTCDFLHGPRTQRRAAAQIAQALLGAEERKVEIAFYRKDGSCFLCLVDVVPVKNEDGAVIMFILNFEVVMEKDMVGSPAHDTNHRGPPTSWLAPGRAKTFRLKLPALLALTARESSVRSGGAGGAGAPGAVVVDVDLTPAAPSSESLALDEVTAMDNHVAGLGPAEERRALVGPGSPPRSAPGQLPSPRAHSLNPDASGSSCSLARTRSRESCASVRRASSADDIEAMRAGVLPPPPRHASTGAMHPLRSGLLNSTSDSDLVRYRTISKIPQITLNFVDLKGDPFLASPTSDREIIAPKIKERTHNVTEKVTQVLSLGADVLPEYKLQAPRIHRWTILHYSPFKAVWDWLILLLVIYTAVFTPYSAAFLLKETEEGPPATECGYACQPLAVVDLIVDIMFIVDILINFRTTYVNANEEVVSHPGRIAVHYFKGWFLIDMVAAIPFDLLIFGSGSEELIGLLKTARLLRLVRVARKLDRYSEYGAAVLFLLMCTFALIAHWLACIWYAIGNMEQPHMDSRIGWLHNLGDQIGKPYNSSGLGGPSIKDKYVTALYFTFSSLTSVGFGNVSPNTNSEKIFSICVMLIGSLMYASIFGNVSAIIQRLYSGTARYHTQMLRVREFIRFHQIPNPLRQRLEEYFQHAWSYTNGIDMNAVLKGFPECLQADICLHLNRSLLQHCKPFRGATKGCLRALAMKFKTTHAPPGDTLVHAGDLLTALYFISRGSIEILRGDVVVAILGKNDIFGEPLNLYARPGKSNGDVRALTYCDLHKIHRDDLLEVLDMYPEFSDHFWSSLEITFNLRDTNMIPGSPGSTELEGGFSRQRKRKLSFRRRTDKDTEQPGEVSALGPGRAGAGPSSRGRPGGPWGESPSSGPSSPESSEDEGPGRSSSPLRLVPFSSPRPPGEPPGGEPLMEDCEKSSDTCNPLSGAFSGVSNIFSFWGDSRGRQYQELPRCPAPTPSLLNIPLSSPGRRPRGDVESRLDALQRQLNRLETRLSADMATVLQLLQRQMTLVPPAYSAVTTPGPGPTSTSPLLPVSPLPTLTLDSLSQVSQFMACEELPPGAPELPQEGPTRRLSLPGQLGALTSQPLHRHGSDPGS
Sequence of Nuclear receptor subfamily 1 group I member 2 (Rattus norvegicus) (Q9R1A7 whole entry, looked up): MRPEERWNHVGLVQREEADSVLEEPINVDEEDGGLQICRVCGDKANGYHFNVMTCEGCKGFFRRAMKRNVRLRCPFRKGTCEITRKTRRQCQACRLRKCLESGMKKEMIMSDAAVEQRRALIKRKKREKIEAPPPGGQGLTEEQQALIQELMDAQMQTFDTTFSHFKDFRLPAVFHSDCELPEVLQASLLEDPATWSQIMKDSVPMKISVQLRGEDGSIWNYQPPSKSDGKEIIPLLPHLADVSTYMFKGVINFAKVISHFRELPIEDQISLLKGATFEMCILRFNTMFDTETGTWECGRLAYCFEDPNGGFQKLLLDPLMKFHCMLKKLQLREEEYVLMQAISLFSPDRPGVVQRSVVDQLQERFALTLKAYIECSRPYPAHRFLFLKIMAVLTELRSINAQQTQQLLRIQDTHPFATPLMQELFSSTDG
Sequence of Cytochrome P450 1A2 (Homo sapiens) (P05177 whole entry, looked up): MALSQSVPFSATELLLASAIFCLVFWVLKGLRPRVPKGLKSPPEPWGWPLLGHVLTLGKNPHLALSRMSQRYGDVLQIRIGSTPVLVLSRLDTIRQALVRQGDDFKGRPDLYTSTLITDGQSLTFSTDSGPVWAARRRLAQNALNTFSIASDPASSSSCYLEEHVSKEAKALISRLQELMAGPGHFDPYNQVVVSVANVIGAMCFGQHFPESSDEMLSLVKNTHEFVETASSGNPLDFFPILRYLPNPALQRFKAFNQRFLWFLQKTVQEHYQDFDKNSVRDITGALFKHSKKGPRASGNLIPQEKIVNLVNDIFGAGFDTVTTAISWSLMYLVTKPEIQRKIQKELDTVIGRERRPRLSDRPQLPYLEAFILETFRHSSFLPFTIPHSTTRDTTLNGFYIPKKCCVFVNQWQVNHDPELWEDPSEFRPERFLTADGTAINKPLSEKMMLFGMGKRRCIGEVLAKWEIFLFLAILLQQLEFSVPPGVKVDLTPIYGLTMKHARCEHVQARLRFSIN
Sequence of Cytochrome P450 2D6 (Homo sapiens) (P10635 whole entry, looked up): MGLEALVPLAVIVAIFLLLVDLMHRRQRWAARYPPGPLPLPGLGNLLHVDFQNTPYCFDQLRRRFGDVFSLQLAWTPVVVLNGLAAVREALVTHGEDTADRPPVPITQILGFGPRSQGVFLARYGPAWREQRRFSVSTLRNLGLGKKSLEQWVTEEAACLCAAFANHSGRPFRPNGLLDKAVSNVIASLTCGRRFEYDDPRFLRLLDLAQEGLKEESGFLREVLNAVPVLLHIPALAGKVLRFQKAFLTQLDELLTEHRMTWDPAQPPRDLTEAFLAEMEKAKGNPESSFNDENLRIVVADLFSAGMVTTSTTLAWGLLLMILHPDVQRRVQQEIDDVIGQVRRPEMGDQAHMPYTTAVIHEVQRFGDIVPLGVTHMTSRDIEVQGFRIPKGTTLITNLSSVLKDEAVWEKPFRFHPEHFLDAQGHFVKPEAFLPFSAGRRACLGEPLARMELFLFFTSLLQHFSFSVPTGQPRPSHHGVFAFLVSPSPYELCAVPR
Sequence of Cytochrome P450 2C9 (Homo sapiens) (P11712 whole entry, looked up): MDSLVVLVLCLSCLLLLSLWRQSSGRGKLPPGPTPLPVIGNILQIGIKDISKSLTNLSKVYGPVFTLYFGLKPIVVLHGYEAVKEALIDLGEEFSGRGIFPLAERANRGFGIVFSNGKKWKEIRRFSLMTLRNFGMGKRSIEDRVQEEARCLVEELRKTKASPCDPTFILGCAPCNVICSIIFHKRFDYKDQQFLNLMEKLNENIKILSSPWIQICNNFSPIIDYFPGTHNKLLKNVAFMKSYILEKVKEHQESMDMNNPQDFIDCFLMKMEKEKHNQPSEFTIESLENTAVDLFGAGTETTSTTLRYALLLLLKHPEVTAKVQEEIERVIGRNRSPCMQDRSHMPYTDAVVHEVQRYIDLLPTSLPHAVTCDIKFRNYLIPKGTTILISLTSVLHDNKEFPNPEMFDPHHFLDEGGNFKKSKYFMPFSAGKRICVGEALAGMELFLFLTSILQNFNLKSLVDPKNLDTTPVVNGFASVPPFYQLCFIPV

O=C(O)/C=C/C(=O)O
inactive: Potency [1] | Potency [2] | outcome [3] | Potency [4] | Potency [6] | Potency [7] | Potency [8] | Potency [9]
37.6 µM (active) and inactive: Potency [5]

CNC(=S)N(C)C
inactive: Potency [1] | Potency [2] | outcome [3] | Potency [4] | Potency [5] | Potency [6] | Potency [7] | Potency [9]
61.7 µM (active) and inactive: Potency [10]

Nc1ccc(Cl)c(N)c1
inactive: Potency [1] | outcome [3] | Potency [4] | Potency [5]
active: Potency [10] 61.3 µM | Potency [6] 11.3 µM and 20 µM | Potency [7] 40 µM and 35.6 µM | Potency [9] 11.3 µM and 31.7 µM

CCCCCCCCCCCC(=O)OC
inactive: Potency [1] | Potency [2] | outcome [3] | Potency [4] | Potency [10] | Potency [5] | Potency [6] | Potency [11] | Potency [7] | Potency [8] | Potency [9]

COc1ccc(N)c(C)c1
inactive: Potency [1] | Potency [2] | outcome [3] | Potency [4] | Potency [10] | Potency [8]
active: Potency [5] 8.9 µM and 31.7 µM | Potency [6] 39.8 µM and 39.9 µM | Potency [11] 35.4 µM and 63.3 µM | Potency [7] 15.8 µM and 12.6 µM | Potency [9] 31.6 µM

C=CC(=O)OCCC(=O)O
104 µM (active) and inactive: Potency [6]
23.2 µM (active) and inactive: Potency [5]
inactive: Potency [1] | Potency [2] | outcome [3] | Potency [4] | Potency [10] | Potency [9]

CCCOC(=O)c1ccccc1
inactive: Potency [1] | outcome [3] | Potency [4] | Potency [10] | max activation [12] -6.55% | Potency [13] | outcome [14] | Potency [5] | Potency [6] | Potency [7] | Potency [8] | Potency [9]

c1ccc(Oc2ccccc2)cc1
inactive: Potency [1] | Potency [2] | outcome [3] | Potency [4] | Potency [10] | Potency [6] | Potency [11] | Potency [7] | Potency [8] | Potency [9]

C=CCCCCCCCCC(=O)O
inactive: Potency [1] | Potency [2] | outcome [3] | Potency [4] | Potency [10] | max activation [12] -1.23% | Potency [13] | outcome [14] | Potency [5] | Potency [6] | Potency [7] | Potency [9]

O=[N+]([O-])c1ccc2nc[nH]c2c1
active: Potency [7] 36.3 µM and 39.9 µM
inactive: Potency [1] | Potency [2] | outcome [3] | Potency [4] | Potency [10] | Potency [5] | Potency [6] | Potency [8] | Potency [9]

CCCCOC(=O)c1ccc(N)cc1
inactive: Potency [1] | outcome [3] | Potency [4] | Potency [8]
active: Potency [10] 53.8 µM and 23.7 µM

NCCCCCCN
active: Potency [5] 32 µM and 35.6 µM
inactive: Potency [1] | outcome [3] | Potency [4] | Potency [10] | Potency [6] | Potency [7] | Potency [8] | Potency [9]

O=S(=O)(O)c1ccccc1
inactive: Potency [1] | Potency [2] | outcome [3] | Potency [4] | Potency [8]

Cc1ccc([N+](=O)[O-])cc1S(=O)(=O)O
active: Potency [5] 39.2 µM | Potency [6] 35.6 µM
inactive: Potency [1] | Potency [2] | outcome [3] | Potency [4] | Potency [10] | Potency [8] | Potency [9]
inactive and 63.3 µM (active): Potency [7]

OC1C(O)C(O)C(O)C(O)C1O (stereo not drawn)
inactive: Potency [1] | outcome [3] | Potency [4] | Potency [10] | max activation [12] -0.165% | Potency [13] | outcome [14] | Potency [5] | Potency [6] | Potency [7] | Potency [9]

CC(=O)OCCOC(C)=O
inactive: Potency [1] | Potency [2] | outcome [3] | Potency [4] | Potency [10] | Potency [5] | Potency [6] | Potency [8] | Potency [9]

OCc1cccc(Oc2ccccc2)c1
active: Potency [5] 28.7 µM | Potency [6] 10.2 µM and 22.4 µM | Potency [11] 56.4 µM | Potency [7] 20.3 µM and 39.9 µM
inactive: Potency [1] | outcome [3] | Potency [4] | Potency [8] | Potency [9]

c1ccc2c(c1)Cc1ccccc1-2
inactive and 35.6 µM (active): Potency [6]
inactive and 39.9 µM (active): Potency [11]
active: Potency [7] 25.6 µM and 7.96 µM
inactive: Potency [1] | Potency [2] | outcome [3] | Potency [4] | Potency [10] | Potency [5] | Potency [9]
